# Source: the supplement of paper PMC7801607
# Columns and labels:
# CHO = assay: % viability of CHO cells (MTT); higher = less toxic; conditions: 48 h
# In short: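 Percent viability of CHO cells, relative to untreated cells, was read colorimetrically by tetrazolium (MTT) assay. Cells were seeded at 10^6 cells/well and treated for 48 h with compound at 2 or 20 µM in fresh medium.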
# HepG2-A16-CD81 = assay: % inhibition of HepG2 viability (CellTiter-Glo); higher = more toxic; conditions: 5 µM
# [1] = system: Plasmodium falciparum NF54 stage IV/V gametocytes; assay: % inhibition of gametocyte viability (PrestoBlue); higher = more inhibition; conditions: 48 h
# In short: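 Stage IV/V NF54 gametocytes were exposed to compound at 1 or 5 µM for 48 h at 37 °C under stationary, hypoxic conditions, then read by PrestoBlue fluorescence at 612 nm. The percent inhibition of gametocyte viability was normalised to vehicle and kill controls from one run.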
# [2] = system: Plasmodium falciparum NF54 asexual blood stage; assay: % inhibition of asexual blood stage proliferation (pLDH); higher = more inhibition; conditions: 72 h
# In short: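 Ring-stage cultures of Plasmodium falciparum NF54 at 1% haematocrit and 2% parasitaemia were treated with compound at 2 or 20 µM in 96-well plates and kept for 72 h at 37 °C under 4% CO2, 3% O2 and 93% N2. Parasite survival was measured by the parasite lactate dehydrogenase assay, read colorimetrically at 620 nm. Percent inhibition of asexual proliferation was calculated relative to control wells, and the screen was carried out on two separate occasions.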
# [3] = system: Plasmodium falciparum NF54 stage IV/V gametocytes; assay: % inhibition of gametocyte viability (ATP bioluminescence); higher = more inhibition; conditions: 24 h
# In short: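 Stage IV/V NF54 gametocytes were enriched on density gradients and seeded at 30,000 per well in 96-well plates with compound at 1 or 5 µM. Plates were incubated for 24 h at 37 °C. ATP was measured with the Promega BacTiter Glo bioluminescence system. Percent inhibition of gametocyte viability was normalised to DMSO and kill controls from a single run.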
# [4] = system: Plasmodium falciparum NF54 stage IV/V gametocytes; assay: % inhibition of gametocyte viability (luciferase reporter); higher = more inhibition; conditions: 48 h
# In short: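 Percent inhibition came from luminescence and was normalised to controls in a single run. Gametocytes (stage IV/V, NF54-Pfs16-GFP-Luc line, 2% gametocytaemia, 2% haematocrit) were treated with compound at 1 or 5 µM and incubated for 48 h at 37 °C without agitation under hypoxia. Readings used 30 µL lysate with 30 µL Promega luciferin substrate on a GloMax-Multi+ reader, integrating for 10 s.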
# [5] = system: Plasmodium berghei ANKA liver stage in HepG2-A16-CD81; assay: % inhibition of liver stage parasite viability (luciferase); higher = more inhibition; conditions: 5 µM; 48 h
# Description: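 Single-concentration screen of the MMV Pandemic Response Box. P. falciparum NF54 asexual blood stages: pLDH assay, 72 h at 37 °C, 2 and 20 µM, n=2. Stage IV/V gametocytes (NF54): luciferase reporter (NF54-Pfs16-GFP-Luc, 48 h), ATP bioluminescence (24 h) and PrestoBlue (48 h) at 1 and 5 µM, n=1. P. berghei liver stage (luciferase in HepG2-A16-CD81, 48 h post infection) at 5 µM, n=4. All normalised to DMSO and kill controls as % inhibition.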
# 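Throughout, for % inhibition of HepG2 viability (CellTiter-Glo): HepG2-A16-CD81 hepatoma cells plated as in the liver-stage assay but without sporozoites, with DMSO wells as negative and 25 µM puromycin as positive control.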
Structure (SMILES),% viability of CHO cells (CHO; 2 µM) [%],% viability of CHO cells (CHO; 20 µM) [%],% inhibition of HepG2 viability (HepG2-A16-CD81) [%],% inhibition of gametocyte viability ([1]; 1 µM) [%],% inhibition of gametocyte viability ([1]; 5 µM) [%],% inhibition of asexual blood stage proliferation ([2]; 2 µM) [%],% inhibition of asexual blood stage proliferation ([2]; 20 µM) [%],% inhibition of gametocyte viability ([3]; 1 µM) [%],% inhibition of gametocyte viability ([3]; 5 µM) [%],% inhibition of gametocyte viability ([4]; 1 µM) [%],% inhibition of gametocyte viability ([4]; 5 µM) [%],% inhibition of liver stage parasite viability [5] [%]
O=[N+]([O-])/C(Br)=C/c1ccc(Br)o1,89.2,99.8,-4.63,23.1,57,27.6,2.9,6.32,14.3,4.3,49.5,15.9
N[C@H](CCC(=O)N[C@@H](Cc1c[nH]c2ccccc12)C(=O)O)C(=O)O,116,57.6,-8.85,< 0,3.44,28.8,43.7,4.77,< 0,6.42,< 0,–
Cc1ccc(N2CCC(CCOc3ccc(S(C)(=O)=O)cc3)CC2)nn1,89.6,123,1.45,0.785,< 0,9.69,64.6,1.5,< 0,0.296,< 0,17.8
CSc1ccc2c(c1)C(N1CCN(C)CC1)Cc1ccccc1S2 (stereo not given),90.7,137,-7.96,< 0,< 0,26.2,73.7,20.9,44.2,1.22,4.12,–
NS(=O)(=O)c1ccc(NC(=O)NC(c2ccccc2)c2ccccc2)cc1,258,58.6,4.57,< 0,7.57,3.15,82.5,< 0,< 0,< 0,< 0,19.3
Oc1c(C(Nc2ccccn2)c2ccccc2)ccc2cccnc12 (stereo not given),115,68.7,10.2,49,26.9,71.8,88.8,< 0,40.6,0.252,33.3,12.4
C[Si]1(C)CCN(Cc2cc(-c3ccc(Cl)cc3)n(-c3ccc(Cl)cc3)n2)CC1,108,71.6,5.65,28.8,68.7,57,59.2,3.88,81,3.92,31.2,33.3
COc1ccc(SC(=O)N[C@H](CCC(=O)O)C(=O)O)cc1,114,122,3.46,< 0,58.8,58.1,103,< 0,6.16,23.9,62.8,19.9
N#C/C(=C1/SC[C@H](c2ccc(Cl)cc2Cl)S1)n1ccnc1,113,118,10,11.8,16.4,48.7,22.8,< 0,< 0,< 0,1.63,–
CCc1nc(N)nc(N)c1C#CCc1ccccc1,105,92.5,5.43,1.8,< 0,66,97.2,< 0,< 0,5.41,< 0,–
OB1OCc2cc(Cl)ccc21,90.1,100,-4.78,< 0,< 0,2.76,-5.4,< 0,< 0,< 0,< 0,–
CCOC(=O)Nc1cc(NC(C)CC(C)CN(CC)CC)c2nc(-c3ccccc3)c(-c3ccccc3)nc2n1 (stereo not given),94,116,12.9,26.4,51.1,37.7,54.6,28,75,< 0,51.1,–
CNC(=O)C1O[C@@H](n2cnc3c(NCc4cccc(I)c4)nc(Cl)nc32)[C@H](O)[C@@H]1O (stereo not given in full),97.5,132,-10.3,12.5,24.1,33.8,63,< 0,< 0,< 0,< 0,–
CC(C)Cn1c(=O)n(C)c(=O)c2c(-c3cncn3C)n(Cc3cccc4ccccc34)nc21,92.4,102,8.23,3.5,22.5,85.2,118,< 0,< 0,11.4,< 0,–
Cc1onc(-c2ccccc2Cl)c1C(=O)N[C@@H]1C(=O)N2[C@@H]1SC(C)(C)[C@@H]2C(=O)O,126,143,-1.54,< 0,30.1,8.35,-0.0824,< 0,< 0,< 0,7.91,–
O=S(=O)(Nc1ccc(O)cc1)c1cccc2cccnc12,91.3,104,0.07,< 0,< 0,28.2,52.4,< 0,< 0,< 0,< 0,–
CCC(C)(C)c1ccc(CC(C)CN2C[C@@H](C)O[C@@H](C)C2)cc1 (stereo not given in full),100,124,-1.79,< 0,4.53,89.6,82,< 0,< 0,< 0,< 0,–
CCOCc1nc2c(N)nc3ccccc3c2n1CC(C)(C)O,84,69.2,8.2,8.02,14.8,58,77,< 0,< 0,2.74,5.55,–
CC[C@@H]1C(=O)OC[C@@H]1Cc1cncn1C,111,110,-1.73,< 0,< 0,5.57,14.4,< 0,< 0,< 0,10.7,–
